# Source: PubChem
# This is a sample that favours compounds with a hit; in the whole collection about 11% have one here.
# ALDH1A1 inh – inhibitors of human aldehyde dehydrogenase 1A1. Potency, µM (top dose mostly 75.3 µM), for inactives: at the highest dose activity, negative = inhibition, most hits filed as inhibitors. P00352. 220,000 tested, 7.3% active. Purified ALDH1A1, NADH fluorescence, propionaldehyde substrate; active means well fitted inhibition curve with a large enough effect, not every such curve was filed as active; inconclusive means small, poorly fitted or top-dose-only effect, or another doubt; inactive means no such curve, though single readings can be large or run the other way;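 further: potency means the concentration at half of the fitted maximal effect; plate controls were no enzyme wells and a reference inhibitor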
# Target sequence (P00352 whole entry, looked up): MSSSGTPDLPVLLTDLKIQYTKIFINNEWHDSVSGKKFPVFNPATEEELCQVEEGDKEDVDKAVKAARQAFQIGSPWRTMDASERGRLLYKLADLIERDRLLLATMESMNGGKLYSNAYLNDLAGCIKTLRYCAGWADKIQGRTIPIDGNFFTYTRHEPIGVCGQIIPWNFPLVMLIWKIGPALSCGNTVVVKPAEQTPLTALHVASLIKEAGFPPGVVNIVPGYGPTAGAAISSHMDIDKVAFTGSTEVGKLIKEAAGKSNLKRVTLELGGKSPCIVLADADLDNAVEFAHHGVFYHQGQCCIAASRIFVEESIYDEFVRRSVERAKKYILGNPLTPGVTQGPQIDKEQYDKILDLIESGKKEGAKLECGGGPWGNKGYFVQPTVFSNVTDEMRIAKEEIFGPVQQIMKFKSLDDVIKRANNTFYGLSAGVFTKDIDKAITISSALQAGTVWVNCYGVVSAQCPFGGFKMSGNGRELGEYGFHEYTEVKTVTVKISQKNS
# 12-hLO inh – inhibitors of human 12-lipoxygenase (ALOX12); purified 12-hLO, xylenol orange hydroperoxide absorbance; Potency, µM (titrated, usually from 57.1 µM), without a hit: top-dose activity change, negative = inhibition, usual class: inhibitors; P18054; AID 1452; 150,000 tested, 0.12% active; further: potency means the concentration at half of the fitted maximal effect; nearly all actives have a fitted effect of over 55% in size
#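 Purified human 12hLO (150 nM), preincubated 15 min with compound, then 40 uM arachidonic acid for 30 min, room temperature, Hepes pH 7.0 with 0.01% Triton X-100. Hydroperoxide detected by ferrous iron/xylenol orange; 573/405 nm absorbance ratio gives reaction progress.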
# PNC assembly inh – blocks assembly of the perinucleolar compartment; PC3M PTB-GFP, PNC prevalence imaging, 16 h; stronger effect = lower value; activity change (PNC), negative = inhibition, % at 10 µM; 140,000 tested, 3.1% active; AID 2417;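 active means readout at or below -70, meaning at least 70% loss of cells showing the perinucleolar compartment, a nuclear body marking cancer cells; inconclusive means readout between -30 and a set limit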;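 further: plate controls were DMSO wells for no effect and camptothecin positive control wells for full effect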
#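 Compounds are pinned in duplicate onto adhered PC3M cells stably expressing GFP-tagged PTB and incubated 16 h at 37 C. Cells are then fixed, nuclei stained with Hoechst, and PNC-positive cells counted.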
# IMPase Li cell – IMPase inhibition in cells with lithium potentiation | Potency, µM (titrated, usually from 59.4 µM), for the others: at the top dose activity, negative = IMPase inhibition, actives largely listed as inhibitors | AID 1457 | CHO-M1 cells, IP1 TR-FRET (IP-One), carbachol + lithium | 210,000 tested, 0.35% active;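 further: IP1 builds up when IMPase is blocked and the TR-FRET signal falls; potency means the concentration at half of the fitted maximal effect; plate controls were basal vehicle for no effect and high inhibitor control for full effect; nearly all actives have a fitted effect of over 50% in size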
#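 IP1 accumulation measured by competitive TR-FRET in lysed CHO-M1 cells after 30 min compound exposure at 37C, with a small lithium addition to potentiate weak responses. Hill-equation AC50 from ratio and donor-channel data.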
# HPGD block – blocks human HPGD enzyme activity; 150,000 tested, 4.3% active; P15428; Potency, µM, without a hit: at the top dose activity change, negative = inhibition, hits mostly inhibitors; purified HPGD, NADH fluorescence kinetic, PGE2 substrate; active means well fitted inhibition curve with a large enough effect, not every such curve was filed as active; inconclusive means small, poorly fitted or top-dose-only effect, or another doubt; inactive means no such curve, though single readings can be large or run the other way; further: potency means the concentration at half of the fitted maximal effect
#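 20 nM HPGD preincubated 15 min at room temperature with compound in 50 mM Tris-HCl pH 8, 0.01% Tween 20. Started with 1 mM NAD+ and 30 uM prostaglandin E2; NADH fluorescence (360/450 nm) read 5 times over 30-s intervals, last minus first.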
# IMPase cell inh – membrane-permeable compound that blocks inositol monophosphatase; P97697; CHO-M1 cells, IP1 accumulation, HTRF TR-FRET ratio; inhibition (IP1 accumulation), % at 46.1 µM; 120,000 tested, under 10 active; AID 901; active means well fitted curve in the direction sought with a large enough effect in the signal ratio, not every such curve was filed as active; inconclusive means small, poorly fitted or top-dose-only effect, or a change in a side signal; inactive means no such curve, though single readings can be large or run the other way; the % refers to the signal ratio;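 further: cells stimulated with carbachol in lithium chloride buffer; plate controls were DMSO basal wells for no effect and reference inhibitor wells for full effect; higher means more IMPase inhibition seen as more IP1 and lower FRET ratio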
#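 In this qHTS, compounds (final up to 46 uM) act on CHO-M1 cells that are then activated through the M1 receptor with carbachol, in pH 7.4 buffer containing 50 mM LiCl, for 30 min. IP1 accumulation is quantified by the IP-One immunoassay.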
# * marks the source's active call; other numbers are inactive results; ? = inconclusive; nt = no result given; [ ] = remark or other dose. Unless noted, the call rests on the fitted dose curve; in most records, active means well fitted curve in the direction sought with a large enough effect; inconclusive means small, poorly fitted or top-dose-only effect, or another doubt; inactive means no such curve, though single readings can be large; an effect the other way counts as inactive or inconclusive. Unless noted, on the % scale 0 is the no-effect control and ±100 the full control effect.
SMILES,ALDH1A1 inh,12-hLO inh,PNC assembly inh,IMPase Li cell,HPGD block,IMPase cell inh
CN(C)/C=C(\C#N)C(N)=C(C#N)C#N,-3%,nt,nt,-11%,nt,nt
Cn1c(=O)c(-c2cccs2)nc2cncnc21,?,nt,nt,10%,nt,nt
c1ccc(COC2CCCN(Cc3nc(-c4cnccn4)no3)C2)cc1 (configuration not stated),-1%,nt,nt,8%,nt,nt
CC(C(=O)Nc1cccnc1)N1C(=O)C2C3C=CC(C3)C2C1=O (configuration not stated),20µM*,5%,-1,0%[38.3 µM],-16%,3
CC(C(=O)Nc1cccnc1)N1C(=O)c2ccccc2C1=O (configuration not stated),14%,-1%,?,4%[38.3 µM],0%,1
CC(C)[C@@H](OCc1ccccc1)[C@H](C)/C=N\O[C@@H](C)c1cn([C@H](CO)Cc2ccccc2)nn1,2%[13.5 µM],nt,nt,nt,nt,nt
CN(O)/C=N/C(=S)Nc1ccc(Cl)cc1Cl,1.6µM*,nt,nt,16%,nt,nt
COCCSc1ccccc1C(=O)N1CCN(c2ccccc2)CC1,7%,nt,nt,13%,nt,nt
CCOc1ccc(C(c2c(NC(=O)c3ccccc3)sc(C)c2C)N2CCN(C)CC2)cc1 (configuration not stated),?,-11%,-81*,17%,?,-3
COc1ccccc1NC(=O)Cn1c(O)c(N=NC(=O)c2ccccc2O)c2ccccc21,1.6µM*,nt,nt,-3%,nt,nt
CCOc1ccc(N2C(=O)CSC2c2ccncc2)cc1 (configuration not stated),-5%,-3%,-100*,4%,-10%,-4
CCCCN1C(C)=CC(=C2C(=O)c3ccccc3C2=O)C=C1C,14µM*,nt,nt,12%,nt,nt
CCc1ccc(NC(=O)CSc2nnc(Cc3cccn3C)n2-c2ccc(F)cc2)cc1,?,-18%,-90*,31%[38.3 µM],-7%,-2
CSC1=NSC2=NC(=O)/C(=C\c3coc4ccccc4c3=O)C(=N)N12,?,-20%,?,10%,32µM*,nt
CCCc1cc2c(n1Cc1ccc(OC)cc1)C(C)C1CN(C(=O)c3ccccc3)C(C)(C(=O)OC)C21 (configuration not stated),?,-3%,nt,-1%,-12%,nt
C/C(=C\C(=O)C(F)(F)F)Nc1ccc(C(F)(F)F)cc1,22µM*,-3%,?,-4%,-4%,3
O=c1[nH]c(-c2ccc(F)cc2)nc2c1sc(=S)n2-c1ccccc1,?,3%,?,3%,-26%,4
Cc1ccc2cc(CN(Cc3nnnn3C3CCCCC3)CC3CCCO3)c(=O)[nH]c2c1 (configuration not stated),8.9µM*,?,-10,-2%[38.3 µM],-12%,7
COc1ccc(NC(=O)CSc2nc(N)c(C(=O)Nc3ccc(N(C)C)cc3)s2)cc1,?,-1%,-23,18%[38.3 µM],-10%,9
CCC(=O)Nn1cnc2c(c1=O)C1(CCCCC1)Cc1ccccc1-2,?,-4%,-106*,39%[38.3 µM],-1%,-7
O=C(CN1CCN(S(=O)(=O)c2ccc(Br)cc2)CC1)N/N=C/c1cccnc1,-1%,-7%,-90*,-1%,-5%,-5
Cn1c(=O)c(-c2cc(F)cc(F)c2)nc2cnc(Oc3cccc(Cl)c3)nc21,?,-6%,nt,-1%,-30%,nt
COc1ccc(C(=O)COC(=O)CN2C(=O)C3C4C=CC(C5CC45)C3C2=O)cc1 (configuration not stated),13µM*,-1%,-12,7%,-11%,nt
N[C@@H](CSC1(c2ccc(Cl)cc2)c2ccccc2-c2ccccc21)C(=O)O,9%[13.5 µM],4%[11.4 µM],nt,7%,-6%,nt
Cc1ccc(N=C2SC(C(=O)NCCc3ccccc3)CC(=O)N2C)cc1C (configuration not stated),10µM*,nt,nt,25%,nt,nt
SMILES,ALDH1A1 inh,12-hLO inh,PNC assembly inh,IMPase Li cell,HPGD block,IMPase cell inh
O=C(c1cn(CCOc2ccc(Cl)cc2)c2ccccc12)C1CCCCC1,nt,nt,nt,nt,nt,-2
Cc1ccc(Nc2nc(=O)c3cccnc3s2)cc1,0%,-2%,23,21%[38.3 µM],-29%,5
CCn1c(COc2ccc(C)cc2)nnc1SCC(=O)NNC(=O)c1ccc(OC)cc1,-8%,-1%,-83*,-1%,1%,nt
CCOC(=O)C1=C(C)NC(=S)NC1/C=C/c1ccccc1 (configuration not stated),0%,?,-100*,-10%,-14%,15
N#CCc1ccccc1[N+](=O)[O-],25µM*,-5%,nt,13%,8.9µM*,nt
Cc1cc(C)cc(NC(=O)c2cccc(C(=O)Nc3cc(C)cc(C)c3)c2)c1,nt,nt,nt,nt,nt,-3
CCOc1ccccc1Nc1nc2ccccc2c2nncn12,nt,nt,nt,nt,nt,9
CCOC(=O)N1CCN(C(=O)Cc2ccc(Cl)cc2)CC1,-5%,-6%,?,nt,nt,7
